Source: PubChem BioAssay AID624330 (Southern Research Specialized Biocontainment Screening …, 2012)
Hit rate of the full screen: of about 340,000 compounds, about 2,100 (0.62%) were called active.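 The calls were made as follows: active = first-screen hits whose inhibition reached a set limit at any dose in the follow-up dose series; inconclusive = inhibition above the set first-screen limit but never retested; inactive = the rest.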 The list is a sample of the results. Entries with a potency or affinity are not part of this list.

target: Rac GTPase-activating protein 1 (Homo sapiens) (UniProt Q9H0H5); assay: blockers of MgcRacGAP-driven Rac1 GTP hydrolysis – biochemical, ADP Hunter fluorescence, primary and confirmatory, confirmation (AID 624330); conditions: MgcRacGAP-stimulated Rac1 GTP hydrolysis, at 30 µM, stronger effect = higher value, GST-tagged Rac1 F28L mutant substrate;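 also: fluorescence reports GDP produced by GAP-driven GTP hydrolysis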
Sequence (Q9H0H5 whole entry, looked up): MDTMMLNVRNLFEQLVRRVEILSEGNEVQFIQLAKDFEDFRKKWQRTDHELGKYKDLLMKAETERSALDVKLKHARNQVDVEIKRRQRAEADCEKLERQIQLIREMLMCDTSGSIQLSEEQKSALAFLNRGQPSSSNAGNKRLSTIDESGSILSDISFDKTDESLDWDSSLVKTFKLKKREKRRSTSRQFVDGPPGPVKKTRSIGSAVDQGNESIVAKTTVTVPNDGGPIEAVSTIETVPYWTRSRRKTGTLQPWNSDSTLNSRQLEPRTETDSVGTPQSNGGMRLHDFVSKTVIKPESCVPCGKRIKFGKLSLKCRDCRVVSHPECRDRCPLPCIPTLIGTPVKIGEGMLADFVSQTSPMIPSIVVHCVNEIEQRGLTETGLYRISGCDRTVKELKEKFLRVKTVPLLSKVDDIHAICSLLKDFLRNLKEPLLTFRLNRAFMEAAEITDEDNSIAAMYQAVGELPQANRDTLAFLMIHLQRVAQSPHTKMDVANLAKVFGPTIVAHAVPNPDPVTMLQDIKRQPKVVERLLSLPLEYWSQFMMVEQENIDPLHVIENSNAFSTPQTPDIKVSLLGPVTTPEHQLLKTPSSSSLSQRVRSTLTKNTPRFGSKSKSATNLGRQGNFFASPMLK

inhibition, inactive:
Fc1ccc(C2CC(c3ccco3)n3ncnc3N2)cc1 (stereo not drawn) -3.61%
Cc1cc(C(=O)Nc2sccc2C(N)=O)c(C)o1 2.82%
CCc1ccc2oc(C(=O)Nc3cccnc3)c(C)c2c1 3.43%
COc1ccc(NC(=O)NC(C)c2ccccc2)cc1 (stereo not drawn) 7.88%
CN1CCN(c2nc3ccccn3c(=O)c2/C=C(\C#N)S(=O)(=O)c2ccccc2)CC1 10.8%
O=C(CCN1C(=O)C2C3CC(C(Br)C3Br)C2C1=O)OCC(=O)c1ccccc1 (stereo not drawn) 7.46%
O=C(CNS(=O)(=O)c1ccc(Cl)cc1)NC1CCCCC1 -0.07%
Cc1cc(C(=O)NCc2ccc(F)cc2)n(-c2ccccc2)n1 12.3%
COc1ccc(CN2CCN(CCCc3ccccc3)C(CCO)C2)c(OC)c1 (stereo not drawn) 3.22%
COc1cccc(N2CCN(Cc3ncc(-c4ccccc4)o3)CC2)c1 7.37%
Cc1ccc(/C=N/Nc2nc3ccccc3[nH]2)s1 -6%
COc1ccc(/C=N/Nc2nc3ccccc3[nH]2)c(OC)c1OC 12.8%
Cn1c(/N=C/c2c[nH]c3ccccc23)nc2ccccc21 8.49%
Cc1ccccc1/C=N/Nc1nc2ccccc2[nH]1 18.4%
Cc1cc(=O)[nH]c(N/N=C/c2c[nH]c3ccccc23)n1 22.9%
Cc1cc(N/N=C/c2c[nH]c3ccccc23)c2ccccc2n1 -1.16%
Fc1c(F)c(F)c(N/N=C/c2c[nH]c3ccccc23)c(F)c1F 3.69%
CC(C)n1c(/N=C/c2c[nH]c3ccccc23)nc2ccccc21 1.11%
Cc1ccc(-c2nc(C3CCN(S(C)(=O)=O)CC3)no2)cc1 10.6%
O=C1NC(Cc2ccccc2)c2nc3ccc(Cl)cc3c(=O)n2-c2ncccc21 (stereo not drawn) 7.29%
CC(NS(C)(=O)=O)C(c1cccs1)N1CCN(C)CC1 (stereo not drawn) 10.3%
CCOC(=O)N1CCN(CC(O)COc2ccc(C(C)C)c(C)c2)CC1 (stereo not drawn) 5.78%
COCC1CCCCN1C(=O)c1ccc(OC2CCN(CCc3ccccc3)CC2)cc1 (stereo not drawn) 10.2%
COC(=O)c1cc(S(=O)(=O)N2CCC(c3cc(OC)ccc3OC)C2)c[nH]1 (stereo not drawn) 8.61%
Cc1ccc(-c2sc(C)nc2CC(=O)O)cc1 13.9%
O=C(Nc1cccc(-n2cnnn2)c1)c1cc(Cl)nc(Cl)c1 9.64%
COc1ccccc1/C=C/C(=O)OCc1nc2ccccc2c(=O)[nH]1 7.19%
CC(C)(Oc1ccc(Cl)cc1)C(=O)NC1CC1 7.55%
CCC(C)c1ccc(OCC(=O)Nc2ccc3c(c2)C(=O)NC3=O)cc1 (stereo not drawn) 5.62%
c1ccc(-c2ccccc2OCCCCN2CCCCC2)cc1 29.3%
C=CCNC(=S)N/N=C(\C)c1ccc(-n2ccnc2)cc1 -11.5%
O=C(CN1CCOCC1)Nc1ccc2c(c1)OC(F)(F)O2 1.95%
CC1CCCCN1CC(=O)Nc1ccc2c(c1)OC(F)(F)O2 (stereo not drawn) -6.38%
CN(CC(=O)Nc1ccc(Cl)cc1)C1CCCCC1 9.37%
COc1ccc(NC(=O)CN(C)C2CCCCC2)cc1Cl 12.2%
CN(CC(=O)Nc1ccc(S(N)(=O)=O)cc1)C1CCCCC1 1.98%
CN(CC(=O)Nc1ccc(Cl)c(Cl)c1)C1CCCCC1 23.1%
c1ccc(Cc2nc3ccccc3o2)cc1 8.84%
CCN(c1ccccc1)S(=O)(=O)c1ccc(C(=O)Nc2cccc(NC(C)=O)c2)cc1 5.09%
COc1ccc(/C=C2\SC(=S)N(CCC(=O)Nc3ccc(C(=O)O)cc3)C2=O)cc1OC 0.85%
O=C(COC(=O)c1ccc(O)cc1)Nc1ccccc1 10.2%
NC(=Nc1ccccc1)Nc1ccccc1 7.17%
O=C(CC(=O)Nc1ccc(F)cc1)Nc1ccc(F)cc1 5.61%
COCC(=O)Nc1ccc(F)cc1 -1.69%
O=C(Cc1ccccc1)Nc1ccc(C(=O)Nc2ccc(O)cc2)cc1 24.4%
CC(=O)Nc1ccc(N=Nc2ccccc2)cc1 0.87%
CC(=O)Nc1ccc(N=NN2CCOCC2)cc1 4.54%
CC(=Nc1ccccc1)Nc1ccccc1 5.11%
CCC(Oc1ccccc1)C(=O)Nc1ccccc1N1CCCC1 (stereo not drawn) 7.77%
CNC(=O)c1oc(-c2ccccc2)nc1C 10.8%
O=C(COC(=O)C1CC(=O)N(c2ccc3c(c2)OCCO3)C1)Nc1ccc2c(c1)CCC2 (stereo not drawn) 8.9%
O=C1CC(NS(=O)(=O)c2cccnc2)CN1c1cccc(F)c1 (stereo not drawn) 6.2%
COC(=O)C(C(=O)N1CCN(C)CC1)C1CCCCCC1 (stereo not drawn) -1.36%
Cc1ccc(NC(=O)c2cc(S(=O)(=O)N3CCOCC3)ccc2Cl)cc1S(=O)(=O)N1CCOCC1 9.95%
Cc1ccc(Nc2nc3ccccc3n3cnnc23)c(Cl)c1 5.8%
CCN(CC)C(=O)Cn1cc(C(=O)C(=O)NCCc2c[nH]c3ccccc23)c2ccccc21 7.03%
CCN(CC)CCN(C(=O)c1cc2ccccc2cc1OC)c1nc2ccc(F)cc2s1 6.61%
COc1ccc(CN2CCCCCC2)cc1 18.2%
FC(F)(F)c1ccc(CN2CCCCCC2)cc1 16.1%
COc1cc(OC)c(OC)cc1CN1CCN(Cc2ccc(C(F)(F)F)cc2)CC1 24.6%
COc1cc(CN2CCN(C(O)(c3ccccc3)c3ccccc3)CC2)cc(OC)c1OC 27.9%
O=C(O)CC1(CC(=O)NCc2cc(F)cc3c2OCOC3)CCCCC1 5.25%
CN(CCc1cn[nH]c1)C(=O)CC1C(=O)NCCN1Cc1ccccc1C(F)(F)F (stereo not drawn) -8.64%
Cc1ccc(C(=O)NC(=O)CSc2ncccc2C(=O)O)cc1 1.2%
Cc1ccc(S(=O)(=O)NN2C(=O)c3ccccc3NC2(C)C)cc1 6.9%
CC[C@H](C)[C@H](NC(N)=O)C(=O)Nc1ccc2c(c1)OCO2 3.75%
N#Cc1ccccc1S(=O)(=O)N1CCC(C(=O)Nc2cccc(C(=O)NC3CC3)c2)CC1 -0.25%
CCOC(=O)c1c(/N=C/c2ccc(OC)cc2O)sc2c1CCN(C)C2 17%
Cc1cc(C(=O)O)ccc1N=Cc1c(O)ccc2ccccc12 3.39%
CCOC(=O)c1c(/N=C/c2ccc(C)cc2O)sc2c1CCC2 5.81%
CCOC(=O)c1cc(CC)sc1/N=C/c1c(O)ccc2ccccc12 8.65%
N#Cc1ccc(OCC(=O)N2CCN(C(=O)c3ccco3)CC2)cc1 3.79%
Cc1cc(COc2ccccc2OCc2cc(C)no2)on1 9.58%
CCOC(=O)c1c(N)sc(N)c1C(=O)OCC 7.17%
CCOC(=O)c1c(N)sc2c(OCC)c(Br)ccc12 5.92%
CCOC(=O)c1c(NC(C)=O)sc2c(O)c(Br)ccc12 4.12%
CCOC(=O)c1c(NC(C)=O)sc2c(OC)c(Br)ccc12 -9.05%
CN(CC(=O)Nc1ccc(F)cc1)C(=O)COC(=O)CCN1C(=O)C2CC=CCC2C1=O (stereo not drawn) 2.06%
O=C(CSc1nc(=O)n(CCN2CCOCC2)c2c1CCCC2)Nc1ccc([N+](=O)[O-])cc1 -4.11%
COc1ccc(NC(=O)NNC(=O)C(C)Oc2ccc3ccccc3c2)cc1OC (stereo not drawn) 12.5%
CCn1c(=O)c2c3c(sc2n2cnnc12)CCC3 4.61%
CCn1c(=O)c2c3c(sc2n(C)c1=O)CCC3 10.3%
c1ccc(CN2CCC3CC2c2cc(N4CCOCC4)ccc23)cc1 (stereo not drawn) 11.4%
O=C1OCC2=C1C(c1ccc(F)cc1)Sc1ccccc1N2 (stereo not drawn) -0.0633%
CCOC(=O)c1c(C)[nH]c2c1cc(O)c1ccccc12 13.6%
CCOC(=O)c1c(OCC)[nH]c2ccc(O)cc12 7.01%
CS(=O)(=O)N1CCN(c2ccc(NC(=O)CSc3ccc(Cl)cc3)cc2)CC1 3.35%
CCN1/C(=C\c2ccc3cc(C)ccc3[n+]2CC)Sc2cc(C)c(C)cc21 5.51%
CCN1/C(=C/c2ccc3cccc(C)c3[n+]2CC)Sc2ccccc21 17.8%
CCN1/C(=C/c2ccc3cc(C)ccc3[n+]2CC)Sc2cc(C)c(C)cc21 15.9%
CCN1/C(=C/c2ccc3cc(C)ccc3[n+]2CC)Sc2ccc3sccc3c21 6.5%
CCN1/C(=C/c2ccc3ccccc3[n+]2CCCS(=O)(=O)[O-])C=Cc2cc(C)ccc21 5.54%
Cc1ccc2c(c1)S/C(=C\c1cccc[n+]1C)N2CCO 4.89%
CCN1/C(=C/c2ccc3cc(C)cc(C)c3[n+]2CC)Sc2cc(C)ccc21 24.3%
C=CC[n+]1c(/C=C2\C=Cc3cc(C)ccc3N2CC)ccc2ccccc21 17.6%
Cc1ccc2nc(SCC(=O)Nc3ccccc3F)nc(=O)n2c1 3.36%
Cc1ccc(N(CC(=O)NCc2ccco2)C(=O)CCC(=O)Nc2ccccn2)c(C)c1 10.2%
CS(=O)(=O)N(CC(=O)N/N=C/c1cccs1)c1cccc(Cl)c1Cl 11.9%
